This passage reports Potency results from PubChem BioAssay (Tox21).

The nature of the assay: Nuclear factor erythroid 2-related factor 2/antioxidant responsive element (Nrf2/ARE) small molecule agonists: qHTS cell viability counter screen in human keratinocytes (AID 1919968). Further: nearly all actives have a fitted effect of over 55% in size. To be noted: KeratinoSens HaCaT ARE cells viability, CellTiter-Fluor, 24 h; series mostly up to 92.4 µM. Put shortly:
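Parallel cytotoxicity read: KeratinoSens HaCaT cells, compound treatment 23 h, viability by CellTiter-Fluor fluorescence 1 h post-reagent.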

Several values for one entry are separate records, joined by “and”; a condition that tells them apart may be missing. Identical values can stand only once. Inconclusive results are not listed. Entries that show only a call come without a potency. Some compounds were tested as several samples or in several runs, with calls that do not always agree. Activity calls are given as the source filed them. The call rests on the fitted dose curve; in most records, active means well fitted cell-killing curve with a large enough effect in the repeat runs; inconclusive means weak or mixed curves, or effect the other way; inactive means flat fitted curve, though single readings scatter.
Potency means the concentration at half of the fitted maximal effect.

As for `COP(=O)(CCC(=O)NCO)OC`, the Potency result was “inactive”.

`O=C(O)CCCOc1ccc(Cl)cc1Cl`: the Potency entry is “inactive”.

Regarding `COCC(=O)N(c1c(C)cccc1C)C(C)C(=O)OC` (stereo not drawn), the Potency result is “inactive”.

Regarding `CC(=O)C(C)(C)C`, the Potency result was “inactive”.

As to `C[C@]12CC[C@H]3[C@@H](CC=C4C[C@@H](O)CC[C@@]43C)[C@@H]1CC[C@@H]2O`, the Potency entry is “inactive”.

As to `COC[C@@H](NC(C)=O)C(=O)NCc1ccccc1`, the Potency result was “inactive”.

Turning to `CC(NC(C)(C)C)C(=O)c1cccc(Cl)c1` (stereo not drawn), the Potency entry was “inactive”.

Regarding `C[C@]12CCC(=O)C[C@@H]1CC[C@@H]1[C@@H]2CC[C@]2(C)[C@@H](O)CC[C@@H]12`, the Potency entry was “inactive”.

As to `CNC(=O)Oc1cccc2c1OC(C)(C)O2`, the Potency entry was “inactive”.

Take `CCNc1nc(NC(C)(C)C)nc(SC)n1`: the Potency result was “inactive”.

`C=CCOC(Cn1ccnc1)c1ccc(Cl)cc1Cl` (stereo not drawn): the Potency is 43.3 µM (active) and 18.8 µM (active).

On to `CCN(CC)N=O`, for which the Potency result is “inactive”.

On to `[O]=[Cr][O][Cr]=[O]`, for which the Potency entry was “inactive”.

For `COC(=O)Nc1nc2ccccc2[nH]1`, the Potency result was “inactive”.

`CC(=O)O`: the Potency result was “inactive”.

As for `CCCCCc1cc(O)cc(O)c1`, the Potency result is “inactive”.

Regarding `CC[N+](CC)(CC)CC`, the Potency entry is “inactive”.

As for `Sc1ccccc1`, the Potency entry was “inactive”.

Consider `CN1CC[C@]23c4c5ccc(O)c4O[C@H]2[C@@H](O)CC[C@H]3[C@H]1C5`, for which the Potency entry is “inactive”.

`[Cl-].[Cl-].[Cl-].[Fe+3]`: the Potency result was “inactive”.

Regarding `O=C(O)c1ccccc1O`, the Potency entry is “inactive”.

For the compound `CCCCCCCCCl`, the Potency result was “inactive”.

Take `CN1C(=O)CN=C(c2ccccc2)c2cc(Cl)ccc21`: the Potency result is “inactive”.

For `Nc1ccc2ccccc2c1`, the Potency entry is “inactive”.

For the compound `Cl`, the Potency entry is “inactive”.

`CCc1cccc(C)c1N(C(=O)CCl)C(C)COC` (stereo not drawn): the Potency entry is “inactive”.

Consider `CCCC[n+]1ccccc1C`, for which the Potency result was “inactive”.

For the compound `CC(C)CCCCCOC(=O)c1ccccc1C(=O)OCCCCCC(C)C`, the Potency entry is “inactive”.

For the compound `O=P1(NCCCl)OCCCN1CCCl` (stereo not drawn), the Potency result was “inactive”.

With `CCn1cc[n+](C)c1C`, the Potency result is “inactive”.

Turning to `CCN(CC)C1CCCCC1`, the Potency entry is “inactive”.

Consider `CC(C)(C)C(=O)C(Cl)Cl`, for which the Potency result was “inactive”.

For `O=C(CCl)c1ccc(Cl)cc1Cl`, the Potency result is “inactive and 11.9 µM (active)”.

Regarding `COP(=S)(OC)Oc1cc(Cl)c(Cl)cc1Cl`, the Potency result is “inactive”.

Regarding `CN(C)C(=S)S`, the Potency was 9.89 µM (active) and 607 nM (active) and 27.3 µM (active).

`CCCCCCCCCCCCOS(=O)(=O)O`: the Potency entry was “inactive”.

On to `CCCCCCn1cc[n+](C)c1`, for which the Potency entry is “inactive”.

`[Cl-].[Cl-].[Hg+2]`: the Potency was 7.66 µM (active) and 3.06 µM (active).

For `[Cd+2].[Cl-].[Cl-]`, the Potency is 27.5 µM (active) and 43.3 µM (active).

Consider `OCCCCO`, for which the Potency result was “inactive”.

Turning to `CC(=O)C=C(C)C`, the Potency result was “inactive”.

Take `Nc1c(Cl)c(Cl)nc(C(=O)O)c1Cl`: the Potency result is “inactive”.

For `O=C(NCc1cccnc1)Nc1ccc([N+](=O)[O-])cc1`, the Potency entry was “inactive”.

As to `CCOC(=O)CC(SP(=O)(OC)OC)C(=O)OCC` (stereo not drawn), the Potency entry was “inactive”.

As for `CNC(=O)Oc1cccc2ccccc12`, the Potency entry is “inactive”.

As for `O=[N+]([O-])O`, the Potency result is “inactive”.

As for `S=c1[nH]c2ccccc2[nH]1`, the Potency result was “inactive”.

As to `O=S(=O)(O)O`, the Potency entry was “inactive”.
